Measurements: PubChem BioAssay
The source made the active and inactive calls. Unless noted, the rule behind the calls is not given here.

Assays:
[1] = HepG2 liver cancer cell viability effects, profiling panel, resazurin fluorescence, 24 h, PK04 Diversity Set (AID 1172); conditions: higher = more signal
[2] = basal S. cerevisiae growth modulation, no modifier, primary screen, OD600, strain BY4716, 24 h, basal condition (AID 1173); conditions: OD600, 24 h, higher = more signal, called active from +8 up or from −8 down
[3] = MM1S myeloma cell viability, profiling panel, resazurin fluorescence, basal, 24 h, PK04 Diversity Set (AID 1174); conditions: higher = more signal, called active from +8 up or from −8 down;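 note: MM1S multiple myeloma cell line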
[4] = target: Dihydroorotate dehydrogenase (quinone), mitochondrial (Plasmodium falciparum (isolate 3D7)) (UniProt Q08210); assay: PfDHODH enzyme inhibitors, primary screen, biochemical, C-terminal His tag, absorbance 600 nm (AID 1175); conditions: DCIP absorbance 600 nm, higher = more signal, called active from +8 up or from −8 down;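 note: recombinant parasite enzyme with a five histidine tag at its C terminus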
[5] = P. aeruginosa biofilm formation inhibitors, primary screen, strain PAO1, LB-PBS medium, absorbance 600 nm (AID 1176); conditions: P. aeruginosa PAO1 growth/biofilm, A600, 12 h; higher = more signal
[6] = S. cerevisiae RM11-1a growth modifiers, primary screen, strain RM11-1a, OD600, basal, 24 h (AID 1177); conditions: OD600, 24 h, higher = more signal, called active from +8 up or from −8 down;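 note: cultures grown under basal conditions with no added stressor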
[7] = E. coli acrAB mutant growth effects, primary screen, E. coli filamentation inducers, strain DRC39, OD650, 24 h (AID 1178); conditions: higher = more signal, called active from +8 up or from −8 down;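 note: growth measured as culture turbidity by optical density at 650 nm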
[8] = E. coli acrAB mutant growth effects, primary screen, E. coli filamentation inducers, strain DRC39, OD650, 48 h (AID 1179);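 note: screen aims at cell division blockers that make cells filament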; conditions: E. coli DRC39 delta-acrAB growth, higher = more signal, called active from +8 up or from −8 down
[9] = RPMI8226 myeloma cell viability, profiling panel, resazurin fluorescence, basal, 24 h, PK04 Diversity Set (AID 1180); conditions: higher = more signal;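 note: RPMI8826 multiple myeloma cell line at 5000 cells per well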
[10] = target: E3 ubiquitin-protein ligase XIAP (Homo sapiens) (UniProt P98170); assay: XIAP binders, primary screen, biophysical, small-molecule microarray, fluorescence 635 nm (AID 1181); conditions: small-molecule microarray binding, higher = more signal;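 note: score merges 667 nm emission and signal to noise over triplicate slides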
[11] = test system: XIP peptide (Xip251-270) binding; assay: small-molecule binders of XIP peptide, primary screen, biochemical, small-molecule microarray, fluorescence 635/667 nm, 0.1 µg/mL protein (AID 1182); conditions: fluorescent protein binding, 635 nm, higher = more signal, called active from +8 up or from −8 down
[12] = test system: XIP peptide (Xip251-270); assay: small-molecule binders of XIP peptide, primary screen, biochemical, small-molecule microarray, fluorescence 635/667 nm, 0.5 µg/mL protein (AID 1183); conditions: small-molecule microarray binding, fluorescence 635 nm; higher = more signal
[13] = Plasmodium falciparum growth inhibition, primary screen, strain 3D7, DAPI fluorescence, 100 nL (AID 1184);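 note: parasites grown inside human red blood cells in medium with human serum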; conditions: P. falciparum 3D7 growth, 3 d, higher = more signal
[14] = target: Homeobox protein Hox-A13 (Mus musculus) (UniProt Q62424); assay: inhibitors of HoxA13-DNA binding, primary screen, biochemical, fluorescence polarization, labeled oligonucleotide (AID 1185); conditions: 15 min, higher = more signal, called active from +8 up or from −8 down
[15] = inhibitors of hydroxyurea-induced Chk1 phosphorylation, primary screen, imaging, HeLa, phospho-Chk1 antibody, percent positive cells (AID 1186); conditions: hydroxyurea-induced phospho-Chk1 immunofluorescence imaging, higher = more signal
[16] = inhibitors of hydroxyurea-induced Chk1 phosphorylation, primary screen, imaging, HeLa, phospho-Chk1 nuclear intensity (AID 1187); conditions: hydroxyurea-induced phospho-Chk1 immunofluorescence imaging, higher = more signal

Chain of Homeobox protein Hox-A13 (Mus musculus) (Q62424 whole entry, looked up): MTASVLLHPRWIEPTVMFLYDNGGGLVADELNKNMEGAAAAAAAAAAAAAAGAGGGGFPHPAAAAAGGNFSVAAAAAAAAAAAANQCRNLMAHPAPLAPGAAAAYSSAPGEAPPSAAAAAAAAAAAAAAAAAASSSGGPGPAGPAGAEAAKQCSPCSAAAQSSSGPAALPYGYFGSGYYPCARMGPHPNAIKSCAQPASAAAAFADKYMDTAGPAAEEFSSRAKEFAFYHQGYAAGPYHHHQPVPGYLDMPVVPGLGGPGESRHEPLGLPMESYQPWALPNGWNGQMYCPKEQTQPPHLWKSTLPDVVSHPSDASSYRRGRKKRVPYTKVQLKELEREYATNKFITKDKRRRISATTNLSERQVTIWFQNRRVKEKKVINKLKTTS
Chain of Dihydroorotate dehydrogenase (quinone), mitochondrial (Plasmodium falciparum (isolate 3D7)) (Q08210 whole entry, looked up): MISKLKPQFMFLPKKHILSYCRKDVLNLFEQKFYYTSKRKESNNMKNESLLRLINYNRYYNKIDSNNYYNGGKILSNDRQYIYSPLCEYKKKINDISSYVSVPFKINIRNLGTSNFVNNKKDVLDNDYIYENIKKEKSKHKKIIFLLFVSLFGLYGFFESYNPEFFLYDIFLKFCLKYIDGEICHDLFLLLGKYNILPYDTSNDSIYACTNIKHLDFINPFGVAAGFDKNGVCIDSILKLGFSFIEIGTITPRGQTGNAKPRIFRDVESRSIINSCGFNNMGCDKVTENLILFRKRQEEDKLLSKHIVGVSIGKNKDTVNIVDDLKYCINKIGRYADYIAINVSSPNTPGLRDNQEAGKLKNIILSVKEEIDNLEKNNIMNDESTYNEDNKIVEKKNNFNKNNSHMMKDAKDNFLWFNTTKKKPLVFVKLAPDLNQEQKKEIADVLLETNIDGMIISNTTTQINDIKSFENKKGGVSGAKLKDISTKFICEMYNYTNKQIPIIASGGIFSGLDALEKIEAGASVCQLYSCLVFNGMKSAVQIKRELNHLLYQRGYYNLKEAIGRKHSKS
Chain of E3 ubiquitin-protein ligase XIAP (Homo sapiens) (P98170 whole entry, looked up): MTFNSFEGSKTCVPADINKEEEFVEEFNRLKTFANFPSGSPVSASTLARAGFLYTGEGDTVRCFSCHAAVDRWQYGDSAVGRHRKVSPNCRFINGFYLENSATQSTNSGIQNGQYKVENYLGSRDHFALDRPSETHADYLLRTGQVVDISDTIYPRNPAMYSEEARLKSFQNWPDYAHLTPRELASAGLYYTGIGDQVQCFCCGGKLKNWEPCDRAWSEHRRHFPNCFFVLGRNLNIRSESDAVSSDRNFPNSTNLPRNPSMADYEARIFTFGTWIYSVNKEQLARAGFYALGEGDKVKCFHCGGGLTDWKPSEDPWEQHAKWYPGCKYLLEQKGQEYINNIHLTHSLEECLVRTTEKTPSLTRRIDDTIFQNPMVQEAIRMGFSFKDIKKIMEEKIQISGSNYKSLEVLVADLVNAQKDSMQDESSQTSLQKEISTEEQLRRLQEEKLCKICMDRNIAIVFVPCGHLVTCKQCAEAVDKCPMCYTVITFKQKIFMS

Structure (SMILES)	z-score [1]	z-score [2]	z-score [3]	composite z-score [4]	z-score [5]	z-score [6]	z-score [7]	z-score [8]	z-score [9]	composite z-score [10]	composite z-score [11]	composite z-score [12]	z-score [13]	z-score [14]	z-score [15]	z-score [16]
C=CCC(OC(C)=O)[C@@H]1[C@@H](N(Cc2cc3ccccc3o2)C(=O)c2ccc(-c3ccccc3)cc2)c2cc(OCCCO)ccc2N1C(=O)c1ccc2ccccc2n1 (stereo partly drawn)	-0.0694	0.848 (inactive)	0.943 (inactive)	0.706 (inactive)	0.35 (inactive)	0.913 (inactive)	0.965 (inactive)	0.553 (inactive)	0.97	-0.0818	-0.341 (inactive)	-0.317	-1.49	-1.34 (inactive)	-0.203 (inactive)	-0.103 (inactive)
CCCCC(O)C1C=CC2C(=O)NC(=O)C2N1Nc1ccc(Cl)cc1Cl (stereo not drawn)	-2.57	-16.6 (active)	-2.26 (inactive)	-0.2 (inactive)	0.546 (inactive)	-5.12 (inactive)	-0.818 (inactive)	-1.31 (inactive)	-2.01	-0.272	-0.0109 (inactive)	-0.405	-0.565	-4.78 (inactive)	-0.515 (inactive)	-0.438 (inactive)
C=C(COC)/C(=C/C[C@H](OC(=O)c1ccncc1)c1ccc(OCCO)cc1)c1cc(C(=O)OC)ccc1OC	0.672	0.194 (inactive)	-0.163 (inactive)	-1.46 (inactive)	-0.505 (inactive)	-0.402 (inactive)	-0.0988 (inactive)	0.33 (inactive)	-0.316	0.177	-0.202 (inactive)	0.667	-3.05	-4.65 (inactive)	0.203 (inactive)	0.159 (inactive)
COC(=O)[C@@]1(Cc2ccc(OC)cc2)[C@@H]2[C@@H](CC(=O)[C@H]2CC(=O)C(=O)N2CCCC2)CN1C(=O)c1ccccc1	-0.437	0.442 (inactive)	-0.526 (inactive)	-0.448 (inactive)	0.274 (inactive)	-0.148 (inactive)	-0.415 (inactive)	-0.394 (inactive)	-1.57	-0.01	0.506 (inactive)	0.807	-0.937	-2.95 (inactive)	-0.961 (inactive)	-1.03 (inactive)
CC(C)CNC(=O)[C@@H]1c2ccccc2C(=O)N(C(C)C)[C@H]1c1ccc(CO)cc1	0.0161	0.294 (inactive)	0.334 (inactive)	-1.57 (inactive)	0.348 (inactive)	-1.19 (inactive)	0.855 (inactive)	1.76 (inactive)	0.609	-0.0434	-0.885 (inactive)	0.93	0.643	-0.0386 (inactive)	-0.586 (inactive)	-0.784 (inactive)
CN(C)CCCC[C@@H]1NC(=O)[C@@H]2C[C@H](C(=O)NCCCCCCNC(=O)CS)[C@H](c3cccc(OCCO)c3)N2C1=O	-0.725	-0.103 (inactive)	-0.196 (inactive)	-0.264 (inactive)	0.268 (inactive)	-0.491 (inactive)	0.303 (inactive)	0.94 (inactive)	0.117	-0.0052	0.602 (inactive)	0.667	-0.391	-2.01 (inactive)	0.134 (inactive)	-0.332 (inactive)
C=C(CCCC)/C(=C/C[C@H](OC(C)=O)c1cccc(OCCO)c1)c1cc(C(=O)OC)ccc1OC	2.33	-0.456 (inactive)	1.44 (inactive)	-0.989 (inactive)	0.473 (inactive)	-0.515 (inactive)	1.85 (inactive)	1.34 (inactive)	1.43	-0.0297	0.0894 (inactive)	-0.185	-2.35	-4.24 (inactive)	0.0786 (inactive)	0.307 (inactive)
Cc1ccc(F)cc1S(=O)(=O)N[C@@H]1CCN(Cc2ccc3c(c2)OCO3)C1	-0.622	-4.86 (inactive)	-0.584 (inactive)	0.171 (inactive)	-0.177 (inactive)	0.34 (inactive)	-0.572 (inactive)	-2.33 (inactive)	0.224	0.13	0.92 (inactive)	0.321	0.531	-3.75 (inactive)	-0.201 (inactive)	-0.271 (inactive)
CC(C)C[C@H]1NC(=O)[C@H](Cc2ccccc2)NC(=O)[C@@]23C(=O)N[C@@H](Cc4ccccc4)C2[C@H](C)[C@@]2(C)O[C@H]2C3/C=C/C/C=C\CNC1=O (stereo partly drawn)	-0.59	-0.396 (inactive)	-0.263 (inactive)	-0.228 (inactive)	0.519 (inactive)	-0.711 (inactive)	-0.437 (inactive)	-0.231 (inactive)	-0.0041	-0.17	0.252 (inactive)	0.718	-0.799	-7.8 (inactive)	-0.157 (inactive)	0.005 (inactive)
CC(C)CNC(=O)[C@@H]1c2ccccc2C(=O)N(Cc2ccccc2)[C@H]1c1ccc(CO)cc1	0.768	-0.21 (inactive)	-0.628 (inactive)	0.13 (inactive)	0.388 (inactive)	-0.232 (inactive)	0.278 (inactive)	0.0254 (inactive)	0.19	0.0785	0.906 (inactive)	0.0309	-0.172	-1.68 (inactive)	0.212 (inactive)	-0.161 (inactive)
C=CCC(OC(C)=O)[C@@H]1[C@@H](N(Cc2ccc(-c3cccc(C(F)(F)F)c3)o2)C(=O)Cc2ccc(F)cc2)c2cc(OCCCO)ccc2N1C(=O)c1ccc2ccccc2n1 (stereo partly drawn)	0.286	0.441 (inactive)	0.229 (inactive)	-0.235 (inactive)	0.927 (inactive)	-0.116 (inactive)	-0.36 (inactive)	-0.15 (inactive)	-0.128	0.0454	-0.384 (inactive)	-0.904	0.587	-2.08 (inactive)	0.918 (inactive)	0.64 (inactive)
CCCCC(=C=CC[C@@H](O)c1cccc(OCCO)c1)C[C@@H](O)COCc1ccccc1	0.161	-2.28 (inactive)	-0.164 (inactive)	-2.23 (inactive)	0.212 (inactive)	-2.76 (inactive)	0.812 (inactive)	0.577 (inactive)	0.528	-0.0561	-0.0344 (inactive)	0.713	-1.1	-4.82 (inactive)	-0.255 (inactive)	0.827 (inactive)
[N-]=[N+]=NCc1ccccc1[C@H]1OC(c2ccc(OCCCO)cc2)=N[C@@]1(Cc1ccccc1)C(=O)N1CCOCC1	1.35	-2.25 (inactive)	-0.0295 (inactive)	0.222 (inactive)	0.841 (inactive)	0.176 (inactive)	-0.0844 (inactive)	-1 (inactive)	0.349	0.0578	0.0472 (inactive)	0.667	-2.62	-3.37 (inactive)	-0.11 (inactive)	-0.185 (inactive)
COCCOC(=O)N1C(=O)[C@@]2(c3cc(C#CCCO)ccc31)[C@H](C(=O)N1CCN(c3ncccn3)CC1)[C@H]1C(=O)O[C@H](c3ccccc3)[C@H](c3ccccc3)N1[C@@H]2c1ccc(O)cc1	-0.335	-0.142 (inactive)	0.359 (inactive)	-1.22 (inactive)	1.85 (inactive)	0.135 (inactive)	0.947 (inactive)	1.6 (inactive)	0.818	-0.031	1.43 (inactive)	0.802	-0.278	-2.3 (inactive)	-0.416 (inactive)	-0.772 (inactive)
C=CCC(OC(C)=O)[C@@H]1[C@@H](N(Cc2cc3ccccc3o2)C(=O)c2cccc3ccccc23)c2cc(OCCCO)ccc2N1C(=O)c1ccc2ccccc2c1 (stereo partly drawn)	-1.18	-0.469 (inactive)	-0.581 (inactive)	0.0769 (inactive)	-0.227 (inactive)	-0.389 (inactive)	-0.423 (inactive)	-0.797 (inactive)	-0.855	-0.146	0.0745 (inactive)	-0.611	-2.65	-1.34 (inactive)	-0.328 (inactive)	-0.0311 (inactive)
COCCOC(=O)N1C(=O)[C@@]2(c3cc(C#Cc4ccc(OC)cc4)ccc31)[C@H](C(=O)N1CCCCCCC1)[C@H]1C(=O)O[C@H](c3ccccc3)[C@H](c3ccccc3)N1[C@@H]2c1ccccc1OCCO	-0.107	1.88 (inactive)	-0.0216 (inactive)	-0.267 (inactive)	2.36 (inactive)	3.2 (inactive)	-0.609 (inactive)	-0.399 (inactive)	-0.429	0.89	1.65 (inactive)	0.728	-2.15	4.81 (inactive)	-0.0224 (inactive)	0.504 (inactive)
Cc1ccc(S[C@]2(C(=O)NC3CC3)CC(=O)N(Cc3cc(C(F)(F)F)cc(C(F)(F)F)c3)[C@@H]2c2ccc(CO)cc2I)cc1	0.411	-5.11 (inactive)	-2.78 (inactive)	-3.55 (inactive)	0.944 (inactive)	-1.6 (inactive)	0.0621 (inactive)	0.108 (inactive)	-2.23	0.723	0.102 (inactive)	0.679	0.496	-2.13 (inactive)	0.505 (inactive)	0.924 (inactive)
O=C1c2ccccc2[C@@]2(Cc3ccccc3N(Cc3ccccc3)C2=O)[C@H](c2ccc(CO)cc2)N1Cc1ccccc1	-0.739	-0.773 (inactive)	-0.851 (inactive)	-2.87 (inactive)	0.0714 (inactive)	-0.153 (inactive)	-0.0466 (inactive)	-0.0261 (inactive)	-0.982	-0.0525	-0.348 (inactive)	-0.283	1.37	-0.928 (inactive)	0.306 (inactive)	0.435 (inactive)
